Data reported in the supplement of paper PMC12632987.
Whole data set: some 4,500 sequences, median “median log2 fold change of GCK-ALFA target abundance (FLAG IP / Myc IP barcode read proportion)” near 0.078, cut for the lowest 2% near -0.6. Shown is part of a subset that was picked to be rich in the lowest values.

B1: GBRAP_160_4228 (protein)
chain: METVEKIVEIFRETFLEALELIEGESEEERRVILDVAVGEIILEVEEIEEATDEMVEIVDERAEKLAERLLAARDASREERRALVEEEAKKLREELEKLA
B2: GBRAP_52_6106 (protein)
chain: ARARVRALVEEALALVRAGREEEARALLEAFARTANEEELELFAEALAELAREAAPEDLDAVWRLAEMAAEALEAAGWPDVLVDDLLARVAAALYERELK
B3: GBRAP_160_4092 (protein)
chain: SEEIEKLIEEIDELRDETKEMIKGESREERATIIRGFGGEVIMLLFESGIVSEEVEDLADELFDELVATVEANPELTEEEIFALIDETVDEIKEAIKEDH
B4: GBRAP_80_6797 (protein)
chain: AAAALAAALAALAEVDAELAARVAAIVATARALGVSDADLADFVAAVLELAKADKEEAAALVDETEALLAEEAARGDTANATAVIRVHAGDALLAVEELE
B5: GBRAP_160_3998 (protein)
chain: SEKLAALKAEIAAILAETLELARGEDAAERLAVVRVMGGQILLTLEESGIVSDEALAAVDAILDATAAEVAANPDLTDAELAALLDATLARINAVLEEHS
B6: GBRAP_11_2747 (protein)
chain: KKEKLKEIAKAAEKLAKLLEELIKEGVDNEELLKEAEKALKELKKLVEEYGDESLKKLVEIIEEEFKKAKEDPENALKYLQNALAAARVLAGQVLLDIEE
B7: GBRAP_184_5076 (protein)
chain: AVLEETLRVEDLEEARARLAALRERVADFRGTLVVLVEMPEFERETARAVLEGLAAMKAAGYVTDVTVGFDAPLTEEQVDFVVDTADALGVKVTLALPEE
B8: GBRAP_35_5513 (protein)
chain: SSIDTETEMLVSTLEDATLAVEDLDPETLKKIVESLAELAREFILQNKNDLEALKRVKEELEKLAEALRKRGLDDPLIKEALEKVEEVIKLAEEEIKKIE

molecular target: GABARAP, O95166; experiment: median log2 fold change of GCK-ALFA target abundance (FLAG IP / Myc IP barcode read proportion) (log2 ratio); each designed protein is fused to an ALFA-tag nanobody in HEK293 cells to bring the named protein to FLAG-tagged glucokinase (GCK); Myc marks an untargeted standard; higher = target protein stabilised (more abundant); details: target protein: 3xFLAG-MCP-GCK-ALFA reporter; HEK293 landing pad (RPLP)
Sequence (O95166 whole entry, the tested form may be a part): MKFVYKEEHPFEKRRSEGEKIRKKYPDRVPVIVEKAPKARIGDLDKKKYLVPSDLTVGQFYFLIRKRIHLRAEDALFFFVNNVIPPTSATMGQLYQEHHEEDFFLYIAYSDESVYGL
Procedure, shortened: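 HEK293 landing-pad cells received a recombined binder library fused to the ALFA nanobody and were induced with 2 μg mL^−1 doxycycline, then transfected with a plasmid encoding a FLAG-tagged target and a Myc-tagged standard. Lysates were collected after 48 h for anti-FLAG and anti-Myc immunoprecipitation, and the circular RNA barcodes were reverse transcribed, amplified and sequenced. Target abundance for each binder is the median log2 ratio of FLAG to Myc barcode read proportions. Barcodes had to reach a proportion of at least 10^−7 in both replicates, each binder needed at least 3 barcodes per replicate, a pseudocount of 10^−6 was applied, and the two replicates were pooled.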

For B1, which “median log2 fold change” value is on record?
The value was -0.393.

Which “median log2 fold change” value does the source give for B2 here?
The value was -0.266.

With B3 as the binder, how does the “median log2 fold change” value read?
Its value is -0.649.

Which “median log2 fold change” value does the source give for B4 here?
Its value is -0.147.

How did the “median log2 fold change” value turn out when B5 was run?
The value was -0.533.

Which “median log2 fold change” value does the source give for B6 here?
Its value is -0.119.

Which “median log2 fold change” value does the source give for B7 here?
The value was 0.0481.

How did the “median log2 fold change” value turn out when B8 was run?
The value was 0.222.
